Most compounds without a hit are left out; they make up all but 1.1% or so of the library.
SRC1 inh = SRC1 coactivator transcriptional activity inhibitors, primary screen, cell-based, luminescence. Nuclear receptor coactivator 1 (Homo sapiens), Q15788. inhibition, % at 3.6 µM. HEK293 GAL4-SRC1 luciferase reporter. 360,000 compounds, 0.12% hits;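 active = inhibition above the campaign mean plus 3 SD, with each screening campaign given its own cutoff, cut at about 60% in these data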
NR5A2 inv ag = LRH-1 (NR5A2) inverse agonists, primary screen, cell-based, luminescence, HEK293T, StAR-luciferase reporter; Nuclear receptor subfamily 5 group A member 2 (Homo sapiens), O00482; LRH-1 transfected, 24 h; inhibition, % at 3.6 µM; 360,000 compounds, 0.13% hits; AID 602396, 2012;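 active = inhibition above the mean inhibition of all tested compounds plus 3 SD, cut at about 73% in these data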
COUP-TFII inh = NR2F2 transcriptional activity inhibitors, primary screen, cell-based, luciferase reporter, HEK293T, luminescence; COUP transcription factor 2 (Homo sapiens), P24468; HEK293T NGFI-A luciferase reporter; inhibition, % at 8.6 µM; 370,000 compounds, 0.7% hits; AID 686940, 2013;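 active = inhibition above a per-plate cutoff, mean inhibition of test wells between control levels plus 3 SD, cut at about 38% in these data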;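 also: cells cotransfected with COUP-TFII expression vector driving the NGFI-A reporter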
NCOA3 inh = SRC3 coactivator transcriptional activity inhibitors, primary screen, cell-based, luminescence; Nuclear receptor coactivator 3 (Homo sapiens), Q9Y6Q9; inhibition, % at 3.6 µM; HEK293 GAL4-SRC3 luciferase reporter; 360,000 compounds, 0.17% hits;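 active = inhibition above a per-campaign cutoff, the mean of all compounds plus 3 SD, cut at about 60% in these data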;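 also: higher means less SRC3-driven luciferase light from the GAL4 reporter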
Target sequence (Q9Y6Q9 whole entry, looked up, the tested form may be a part): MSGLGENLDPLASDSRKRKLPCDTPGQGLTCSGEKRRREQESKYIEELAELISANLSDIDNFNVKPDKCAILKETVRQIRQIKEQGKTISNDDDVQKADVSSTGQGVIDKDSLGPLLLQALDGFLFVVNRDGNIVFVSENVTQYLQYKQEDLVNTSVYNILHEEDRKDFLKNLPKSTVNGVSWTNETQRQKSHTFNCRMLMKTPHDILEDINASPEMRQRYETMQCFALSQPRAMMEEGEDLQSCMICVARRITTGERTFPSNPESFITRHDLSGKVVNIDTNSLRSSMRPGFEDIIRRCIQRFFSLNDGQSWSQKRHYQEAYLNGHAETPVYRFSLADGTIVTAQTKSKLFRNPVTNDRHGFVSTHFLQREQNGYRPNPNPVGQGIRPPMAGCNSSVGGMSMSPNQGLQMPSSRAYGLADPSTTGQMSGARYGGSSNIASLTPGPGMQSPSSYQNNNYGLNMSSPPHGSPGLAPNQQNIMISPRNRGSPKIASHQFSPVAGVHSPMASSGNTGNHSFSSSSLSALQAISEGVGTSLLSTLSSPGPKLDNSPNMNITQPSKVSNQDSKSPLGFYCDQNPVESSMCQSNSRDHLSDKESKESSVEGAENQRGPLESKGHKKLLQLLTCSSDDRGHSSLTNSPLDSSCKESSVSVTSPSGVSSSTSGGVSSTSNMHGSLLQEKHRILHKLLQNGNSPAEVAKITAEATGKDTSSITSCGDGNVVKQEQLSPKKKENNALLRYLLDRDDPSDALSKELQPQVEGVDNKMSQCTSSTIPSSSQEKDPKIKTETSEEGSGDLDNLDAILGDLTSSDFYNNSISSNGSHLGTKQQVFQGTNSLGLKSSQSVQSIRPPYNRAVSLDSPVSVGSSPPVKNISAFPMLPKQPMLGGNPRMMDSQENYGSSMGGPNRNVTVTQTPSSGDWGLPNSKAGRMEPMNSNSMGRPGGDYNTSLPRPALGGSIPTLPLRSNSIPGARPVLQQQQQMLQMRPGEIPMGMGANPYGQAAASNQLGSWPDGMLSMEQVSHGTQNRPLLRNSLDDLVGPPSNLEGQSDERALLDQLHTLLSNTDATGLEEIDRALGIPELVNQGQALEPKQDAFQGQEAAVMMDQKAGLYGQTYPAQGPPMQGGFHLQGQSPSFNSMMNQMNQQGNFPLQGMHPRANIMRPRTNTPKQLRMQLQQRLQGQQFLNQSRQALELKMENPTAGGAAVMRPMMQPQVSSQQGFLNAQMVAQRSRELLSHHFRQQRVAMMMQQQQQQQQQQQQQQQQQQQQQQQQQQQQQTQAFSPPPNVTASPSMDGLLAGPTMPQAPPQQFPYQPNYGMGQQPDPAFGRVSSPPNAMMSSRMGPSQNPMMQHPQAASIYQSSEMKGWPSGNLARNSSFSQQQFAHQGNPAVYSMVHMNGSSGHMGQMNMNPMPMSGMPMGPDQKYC
GalR3 antagonist = GalR3 antagonists in HEK293 cells, primary screen, cell-based, fluorescence readout | Galanin receptor type 3 (Homo sapiens), O60755 | HEK293 GalR3-CNG cAMP membrane potential fluorescence; galR3 body fused to GalR1 C-terminus | inhibition, % at 3 µM | 360,000 compounds, 0.44% hits | AID 651719, 2012;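 active = inhibition above the screen-wide average plus 3 SD, cut at about 13% in these data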;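 also: forskolin and galanin both at EC90 stimulate the cells; cAMP rise reported by CNG channel membrane potential dye signal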
SRC2 inh = inhibition of GAL4-SRC2 driven luciferase reporter, primary screen, SRC2 inhibitor project, cell-based, luminescence; Nuclear receptor coactivator 2 (Homo sapiens), Q15596; HEK293 GAL4-SRC2 luciferase reporter; inhibition, % at 9 µM; 370,000 compounds, 0.17% hits; AID 651957, 2012;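 active = inhibition above the mean inhibition of all tested compounds plus 3 SD, set per campaign, cut at about 52% in these data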
Of the large screens only hits and unclear results are named; the others gave an inactive call.

O=C1c2cccnc2-c2ncccc21	none
CN(C)c1ccc(/C=C/c2ccc3ccccc3[n+]2C)cc1	SRC1 inh 63, NR5A2 inv ag 97, COUP-TFII inh 72, NCOA3 inh 70
CCN1Cc2nnn(Cc3ccccc3)c2-c2cc(N3CCCC3)ccc2S1(=O)=O	none (no result: SRC1 inh, NR5A2 inv ag, NCOA3 inh, GalR3 antagonist)
Cc1ccc(CNC(=O)OC(C)(C)C)c(/C=C/S(=O)(=O)NC2CCCC2)c1	none (no result: SRC1 inh, NR5A2 inv ag, NCOA3 inh, GalR3 antagonist)
O=C(COC(=O)Cc1c(Cl)cccc1Cl)NCC1CCCO1 (stereo not drawn)	GalR3 antagonist 14.4
Cc1nc2ccc(C(=O)N3CCN(C(=O)C(Cl)Cl)CC3)cc2n1C1CCCC1	none (no result: SRC1 inh, NR5A2 inv ag, NCOA3 inh, GalR3 antagonist)
Cc1cccc(-c2nnc(SCC(=O)Nc3cccc4ccccc34)n2Cc2ccco2)c1	none (no result: SRC1 inh, NR5A2 inv ag, NCOA3 inh, GalR3 antagonist)
COc1ccc(C(C)=O)cc1CSC(=S)N1CCSCC1	none (no result: SRC1 inh, NR5A2 inv ag, NCOA3 inh)
NNC(=O)c1cc2ccccc2cc1O	NCOA3 inh 62, SRC2 inh 71
CC(=O)NC(c1ccc(Cl)cc1Cl)c1ccc2cccnc2c1O (stereo not drawn)	NR5A2 inv ag 88.1
O=C1C(Cl)=C(NCCc2ccccc2)C(=O)c2ccccc21	none
CC(=O)c1cc(-c2cccc(C#N)c2)c(=O)n2c1CCC2	none (no result: SRC1 inh, NR5A2 inv ag, NCOA3 inh, GalR3 antagonist)
CCc1ccc(/C=C2\SC(=S)N(CCCC(=O)Nc3cc(C)on3)C2=O)cc1	SRC2 inh 77
CC1CCN(C(=O)c2[nH]cnc2C(=O)NCc2ccc(CNC(=O)OC(C)(C)C)cc2)CC1	none
OCCCNc1cc(-c2ccnc(Nc3cccc(Cl)c3)n2)ccn1	SRC1 inh 85.5, NR5A2 inv ag 96.4, COUP-TFII inh 60.5, NCOA3 inh 86.6, SRC2 inh 65.0
Fc1ccc(/C=N/NC(=S)Nc2cccnc2)cc1F	none
CCOc1ccc(CCN2C(=S)N([C@@H](Cc3ccc(O)cc3)CN3CCC[C@@H]3CN3C(=S)NC[C@@H]3CC(C)C)C[C@@H]2Cc2ccc(O)cc2)cc1	none
N#Cc1c(N)[nH]c(=S)c(C#N)c1-c1ccccc1	GalR3 antagonist 51.3
C[C@H](O)[C@@H]1CN2CCc3ccc(-c4ccc5c(c4)OCO5)cc3[C@@H]2C[C@@H]1N(C)C(=O)c1cccc(Cl)c1	none (no result: SRC1 inh, NR5A2 inv ag, NCOA3 inh)
CC1(C)C2CCC(CN)C1C2 (stereo not drawn)	none
COc1ccc(C(=O)C2(C(=O)Nc3cc(C)cc(C)c3)CC(c3ccccn3)=NO2)cc1 (stereo not drawn)	none (no result: SRC1 inh, NR5A2 inv ag, NCOA3 inh, GalR3 antagonist)
CC(=O)Nc1ccc(NC(=O)c2ccc(-c3ccnn3C)c3ccoc23)cc1	SRC2 inh 53
Cc1ccc(-c2cc(C(=O)O)c3sc(N4CCCCC4)nc3n2)cc1	none
CCN(CC)c1ccc(/C=N/NC(=O)c2cccc(S(=O)(=O)Nc3ccccc3OC)c2)c(O)c1	SRC1 inh 73.5, NCOA3 inh 80.7
CN1OC[C@@H]2CN(C(=S)NCCc3ccccc3)[C@H](c3ccc(-n4ccnc4)cc3)C[C@@H]21	none
C[N+]1(CC2COC3(CCCCC3)O2)CCCC1 (stereo not drawn)	SRC2 inh 97
COc1ccccc1NC(=O)c1ccc(NC(=O)c2ccco2)cc1	none
CC1=C(C(=O)OCc2ccc3c(c2)OCO3)C(c2ccccc2)NC(=O)N1 (stereo not drawn)	SRC1 inh 71, NCOA3 inh 70, SRC2 inh 54
Cc1ccc(-c2cc(C(=O)NCCCN3CCOCC3)no2)cc1	SRC2 inh 56.3
CCOC(=O)N1CCN(C(=O)C2CCCN(Cc3nc(-c4ccc(Cl)cc4)oc3C)C2)CC1 (stereo not drawn)	COUP-TFII inh 73, GalR3 antagonist 82
CC(=NNC(=S)Nc1cccc(C)c1)c1ccccn1	SRC1 inh 72.9, NR5A2 inv ag 86.0, NCOA3 inh 72.2
CCCC(=O)Nc1ccc(C(=O)N/N=C/c2ccc([N+](=O)[O-])o2)cc1	SRC1 inh 65.0, NR5A2 inv ag 83.1, NCOA3 inh 70.9
Cc1ccccc1CN1CC2=C(CCN(Cc3ccccc3)C2=O)N2CCN=C12	NR5A2 inv ag 85, NCOA3 inh 62
CC1(C)CC(N2CCOCC2)=CC(=S)N1	none (no result: COUP-TFII inh, GalR3 antagonist, SRC2 inh)
Cc1nc2c(O)c3c(c(O)c2nc1C)C1C=CC3CC1	SRC1 inh 88.7, NR5A2 inv ag 94.7, NCOA3 inh 90.6, SRC2 inh 61.7
COc1ccc(CNC(=O)CCNS(=O)(=O)c2ccc3[nH]c(=O)oc3c2)cc1	none (no result: SRC1 inh, NR5A2 inv ag, NCOA3 inh, GalR3 antagonist)
CC1CCC2(CCC(=O)N2CCCOC(=O)Nc2cccc(C(F)(F)F)c2)CC1 (stereo not drawn)	none (no result: SRC1 inh, NR5A2 inv ag, NCOA3 inh, GalR3 antagonist)
COc1ccccc1NC(=S)NN=C(C)c1ccccn1	SRC1 inh 65.1, NR5A2 inv ag 82.3
C[C@@H](NC(=O)C[C@H]1CC[C@H]2[C@@H](COc3ccc(NC(=O)Nc4ccccc4)cc3C(=O)N2C)O1)c1ccccc1	none (no result: SRC1 inh, NR5A2 inv ag, NCOA3 inh, GalR3 antagonist)
CCN(CC)c1ccc2nc3ccccc3[n+](CC)c2c1	SRC1 inh 62.6, NR5A2 inv ag 76.2, NCOA3 inh 67.8 (no result: COUP-TFII inh, GalR3 antagonist, SRC2 inh)
COc1cc(C=CC(=O)c2cc(OC)c(OC)c(OC)c2)cc(OC)c1OC	NCOA3 inh 64, SRC2 inh 68
O=C1NC(=O)C(c2ccc(F)cc2)N1 (stereo not drawn)	SRC1 inh 90.2, NR5A2 inv ag 89.4, NCOA3 inh 88.8
O=C(Nc1sc2c(c1C(=O)NCCCO)CCCC2)c1ccccc1	SRC1 inh 85.5
COC(=O)[C@]12C[C@H](CC(=O)NCc3cccc(C(F)(F)F)c3)C(=O)N(Cc3cccc4ccccc34)C1=C[C@H](C(C)(C)C)O[C@@H]2C	none (no result: SRC1 inh, NR5A2 inv ag, NCOA3 inh, GalR3 antagonist)
CN(C)c1ccc(Sc2ccc3nc(N)nc(N)c3c2)cc1	NR5A2 inv ag 74.2
Cc1ccc(-n2nnnc2Sc2ccc(S(=O)(=O)NCCN(C)C)cc2[N+](=O)[O-])cc1	NCOA3 inh 67.1
Cc1cccc(NS(=O)(=O)c2ccc(NC(=O)CN(c3cc([N+](=O)[O-])ccc3C)S(C)(=O)=O)cc2)c1	SRC2 inh 53.7
O=C(OCCN1CCN(C2CN(Cc3cn(Cc4ccccc4C(F)(F)F)nn3)S(=O)(=O)C2)CC1)c1cc2ccccc2o1 (stereo not drawn)	none (no result: SRC1 inh, NR5A2 inv ag, NCOA3 inh, GalR3 antagonist)
Cc1ccc(CNC(=O)c2nc3nc(C)cc(C)n3n2)cc1	none
Cc1ccccc1C1=CC(=O)CC(C)(C)C1=O	none (no result: SRC1 inh, NR5A2 inv ag, NCOA3 inh)
O=C1CCCc2oc3c(cc(NS(=O)(=O)c4ccc5c6c(cccc46)C(=O)N5)c4ccccc43)c21	GalR3 antagonist 41
Cc1cc(C)cc(N(CC(=O)NCc2ccco2)C(=O)CCC(=O)Nc2nccs2)c1	none
CN(C)C(=O)c1cccc(-c2ccc3nncn3c2)c1	none
Cc1ccnc2c1ccc1c(C)ccnc12	SRC1 inh 76.8, NR5A2 inv ag 92.6, NCOA3 inh 74.8 (no result: COUP-TFII inh, GalR3 antagonist, SRC2 inh)
COc1cccc(N2CCN(CC(=O)NCc3ccc(Cl)cc3)CC2)c1	none (no result: SRC1 inh, NR5A2 inv ag, NCOA3 inh, GalR3 antagonist)
Cc1ccc(C)c(CC(=O)N2CCCC(c3cc(C(=O)NCc4ccccc4)no3)C2)c1 (stereo not drawn)	none
Cc1ccc(OCc2nn3c(C4CCCCC4)nnc3s2)cc1	none (no result: SRC1 inh, NR5A2 inv ag, NCOA3 inh, GalR3 antagonist)

Source: PubChem BioAssay (The Scripps Research Institute Molecular Screening Center)
